For nine sequences, binding signal results are on record in publication PMC8384837, “Expanding the binding specificity for RNA recognition by a PUF domain”.

Common to all, as to assay: yeast three-hybrid, YBZ-1, SC-Leu-His + 0.5 mM 3-AT, 4 days
What all share (conditions): tags: N-Gal4 AD-HA kept; label: inside an RPR1-promoter hybrid RNA with tandem MS2 sites; ssRNA

Assay [1] concerns the target PUM1 PUF domain R3-RVS (Homo sapiens, UniProt Q14671 828-1176, C935R;R936V;Q939S). The method, boiled down: (§1)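 Pumilio-1 PUF domain libraries, randomized at the three base-contacting residues of each repeat, were co-expressed with matching RNA elements from a centromeric plasmid in strain YBZ-1, which carries a LexA–MS2 coat fusion and a HIS3 reporter. Transformants grew for four days on SC-Leu (input) or on SC-Leu-His + 0.5 mM 3-AT (selection), and the repeat regions were PCR-amplified and Illumina-sequenced. The interaction score is the log change in variant frequency from input to selection. That logarithm is base 2, with a pseudocount of 1 where a variant was absent.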

Assay [2] has as its target PUM1 PUF domain R1-RVS (Homo sapiens, UniProt Q14671 828-1176, S863R;R864V;Q867S). The method, boiled down:
as §1

In assay [3] the target is PUM1 PUF domain R1-RGS (Homo sapiens, UniProt Q14671 828-1176, S863R;R864G;Q867S). The method, boiled down: as §1
In assay [4] the target is PUM1 PUF domain R5-TSR (Homo sapiens, UniProt Q14671 828-1176, C1007T;R1008S;Q1011R). The method, boiled down: as §1
In assay [5] the target is PUM1 PUF domain R5-QQR (Homo sapiens, UniProt Q14671 828-1176, C1007Q;R1008Q;Q1011R). The method, boiled down:
as §1

The target in assay [6] is PUM1 PUF domain R5-RKI (Homo sapiens, UniProt Q14671 828-1176, C1007R;R1008K;Q1011I). The method, boiled down:
as §1

The target in assay [7] is T1, PUM1 PUF domain R6-FYS (Homo sapiens, UniProt Q14671 828-1176, N1043F;Q1047S).
T1 sequence: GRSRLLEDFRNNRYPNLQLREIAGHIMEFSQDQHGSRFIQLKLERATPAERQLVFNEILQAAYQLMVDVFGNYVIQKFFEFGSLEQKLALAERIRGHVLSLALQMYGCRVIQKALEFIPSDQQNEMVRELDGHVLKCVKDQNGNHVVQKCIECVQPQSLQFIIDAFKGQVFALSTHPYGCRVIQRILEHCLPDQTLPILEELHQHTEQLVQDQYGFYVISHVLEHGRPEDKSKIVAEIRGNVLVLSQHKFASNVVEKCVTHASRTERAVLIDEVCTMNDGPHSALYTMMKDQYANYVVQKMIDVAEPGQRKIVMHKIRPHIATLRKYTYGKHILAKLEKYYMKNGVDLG
The method, boiled down: as §1

The target of assay [8] is T2, PUM1 PUF domain R6-GYR (Homo sapiens, UniProt Q14671 828-1176, N1043G;Q1047R).
T2 sequence: T1 sequence with F216G, S220R
The method, boiled down: as §1

In assay [9] the target is PUM1 PUF domain R4-WSR (Homo sapiens, UniProt Q14671 828-1176, N971W;H972S;Q975R). The method, boiled down:
as §1

For assay [10], the target named is PUM1 PUF domain R4-CNI (Homo sapiens, UniProt Q14671 828-1176, N971C;H972N;Q975I). The method, boiled down:
as §1

Positions count from the first letter of the chain named.

For “GGCUAGAACUAGUGGAUCCCCCGGCGCCCGGCGGCUCGAGCCCGGGUAAGUGUAAUUAGUCUGCAUGCCGCCGGGCGCCAUGCCUGCAGGUCGACUCUAGAAAACAUG”, the binding signal in assay [1] is 2.78 log2 enrichment (interaction score).

For the sequence “GGCUAGAACUAGUGGAUCCCCCGGCGCCCGGCGGCUCGAGCCCGGGUAAGUGUAAAUUGUCUGCAUGCCGCCGGGCGCCAUGCCUGCAGGUCGACUCUAGAAAACAUG”, the binding signal in assay [2] was 3.69 log2 enrichment (interaction score); in assay [3], 2.53 log2 enrichment (interaction score). As to “GGCUAGAACUAGUGGAUCCCCCGGCGCCCGGCGGCUCGAGCCCGGGUAAGUGUCAAUAGUCUGCAUGCCGCCGGGCGCCAUGCCUGCAGGUCGACUCUAGAAAACAUG”, the binding signal in assay [4] is 5.55 log2 enrichment (interaction score); in assay [5], 6.22 log2 enrichment (interaction score); in assay [6], 3.24 log2 enrichment (interaction score). For “GGCUAGAACUAGUGGAUCCCCCGGCGCCCGGCGGCUCGAGCCCGGGUAAGUGUAAAUAGUCUGCAUGCCGCCGGGCGCCAUGCCUGCAGGUCGACUCUAGAAAACAUG”, the figures for the binding signal in [7] and in assay [8] were 2.53 log2 enrichment (interaction score) and 6.45 log2 enrichment (interaction score), respectively. Turning to “GGCUAGAACUAGUGGAUCCCCCGGCGCCCGGCGGCUCGAGCCCGGGUAAGUGUAUAUAGUCUGCAUGCCGCCGGGCGCCAUGCCUGCAGGUCGACUCUAGAAAACAUG”, the binding signal in [9] is 1.87 log2 enrichment (interaction score). In the case of “GGCUAGAACUAGUGGAUCCCCCGGCGCCCGGCGGCUCGAGCCCGGGUAAGUGUACAUAGUCUGCAUGCCGCCGGGCGCCAUGCCUGCAGGUCGACUCUAGAAAACAUG”, the binding signal in assay [9] is 2.55 log2 enrichment (interaction score); in assay [10] it was 3.63 log2 enrichment (interaction score). “GGCUAGAACUAGUGGAUCCCCCGGCGCCCGGCGGCUCGAGCCCGGGUAAGUGUAAAUGGUCUGCAUGCCGCCGGGCGCCAUGCCUGCAGGUCGACUCUAGAAAACAUG”: the binding signal in assay [2] was 1.89 log2 enrichment (interaction score); in assay [3], 0.85 log2 enrichment (interaction score).

As to “GGCUAGAACUAGUGGAUCCCCCGGCGCCCGGCGGCUCGAGCCCGGGUAAGUGCAAAUAGUCUGCAUGCCGCCGGGCGCCAUGCCUGCAGGUCGACUCUAGAAAACAUG”, the binding signal in assay [8] is 5.76 log2 enrichment (interaction score). As to “GGCUAGAACUAGUGGAUCCCCCGGCGCCCGGCGGCUCGAGCCCGGGUAAGUGUAAAUCGUCUGCAUGCCGCCGGGCGCCAUGCCUGCAGGUCGACUCUAGAAAACAUG”, the binding signal was 4.31 log2 enrichment (interaction score) in assay [2] and 2.68 log2 enrichment (interaction score) in assay [3].
